This passage reports growth results from PubChem BioAssay (NCI).

Several values for one entry are separate records, joined by “and”; a condition that tells them apart may be missing. Equal entries are not always repeated. Compounds without any hit were thinned out: in the full panel of roughly 83,000, 20% have a hit.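 Single-concentration screen, 48 h exposure, 96-well plates. Endpoint: percent growth. Below 10 = active.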 Activity calls are given as the source filed them.

The assay concerns MDA-MB-468 breast. The assay is described as follows: NCI-60 one-dose screen, 48 h (100 = growth as untreated, 0 = no growth, -100 = all killed). Particulars: 10 µM unless noted.
As for `Cc1ccc(C)c(NC2=C(Cl)C(=O)c3nc(C)ccc3C2=O)c1`, the growth is -73.5% (active).

Take `COc1ccc(S(=O)(=O)N(C(C)=O)c2ccccc2/C=C/c2cc[n+]([O-])cc2)cc1`: the growth is 10.8% (inactive). `Cc1cccc(C)c1NC(=O)CSC(=S)N1CCN(CCOCCO)CC1`: the growth is 127% (inactive).

For the compound `COc1cc(/C=C/C(=O)/C=C/c2cc(OC)c3c(c2)OCO3)cc2c1OCO2`, the growth is 76.2% (inactive). For `Cn1c(=O)c2[nH]c(CCCCCCCCc3nc4ccccc4[nH]3)nc2n(C)c1=O`, the growth is 10.7% (inactive) and 21.7% (inactive). The result for `COc1ccc(NC(=O)C(=O)c2c[nH]c3ccc(F)cc23)cc1` reads 95.3% (inactive); that for `CS(=O)(=O)c1ccc(-c2nc3cc(Cl)ccc3n2CC(=O)N/N=C/c2ccc(Cl)cc2)cc1`, 96.6% (inactive); that for `CCc1ccc(Nc2cc(C)c3ccc(O)cc3n2)cc1`, -11.2% (active). For `O=c1n(CC2CO2)c(=O)n(CC2CO2)c(=O)n1CC1CO1` (stereo unspecified), the growth was 56.7% (inactive).

`O=C(N/N=C\c1cc(Cl)ccc1[N+](=O)[O-])c1ccco1`: the growth was 58.5% (inactive). With `CCNCC(=O)Nc1ccc(C(=O)OCC)cc1`, the growth was 111% (inactive).

For the compound `O=C(CSc1nnc(-c2ccc(Cl)cc2)o1)Nc1ccc(C(=O)/C=C/c2ccc(Cl)cc2)cc1`, the growth is 116% (inactive). As to `N=c1ccc2nc3ccc(N)cc3sc-2c1`, the growth was -16.2% (active). The result for `NNc1ccccc1C(=O)O` reads 102% (inactive); that for `C#Cc1c2c(c(OC)c3c1OCO3)[C@H]([C@H]1OC(=O)c3c1ccc(OC)c3OC)N(C)CC2`, 79.9% (inactive); that for `O=C(COc1ccc(Cl)cc1)N1CCN(Cc2ccc3c(c2)OCO3)CC1`, 98.5% (inactive). The result for `CS(=O)(=O)OC1CC(n2ccc(=O)[nH]c2=O)OC1COC(c1ccccc1)(c1ccccc1)c1ccccc1` (stereo unspecified) reads 110% (inactive); that for `O=C(CN1C(=O)S/C(=C\c2ccccc2)C1=O)Nc1ncc(Cc2ccccc2Cl)s1`, 115% (inactive); that for `COC1OC(COS(=O)OC)C(O)C(O)C1OS(=O)OC` (stereo unspecified), 96.4% (inactive). In the case of `C#CCNC1CCC(c2csc(C#C)n2)=C1C` (stereo unspecified), the growth was 58.9% (inactive). Under `CC(=O)c1cc2c(N)c(C(=O)Nc3ccccn3)sc2nc1C` stands 57.3% (inactive). The result for `CCOC(=O)c1c(C)nc2c(c1N)CC(=O)N2Cc1cc(F)cc(Cl)c1` reads 84.9% (inactive); that for `CO[C@H]1/C=C/O[C@@]2(C)Oc3c(C)c(O)c4c(O)c(c(/C=N/N5CCN(C)CC5)c(O)c4c3C2=O)NC(=O)/C(C)=C\C=C\C(C)[C@H](O)[C@@H](C)[C@@H](O)[C@@H](C)[C@@H](OC(C)=O)[C@@H]1C` (stereo partly specified), 92.2% (inactive); that for `O=S(=O)(Nc1ccc(Cl)cc1Cl)c1ccc(-c2cnc(C3CC3)o2)cc1`, -34.2% (active). `CC(C)=CCc1ccc(O)c(=O)cc1C(C)C`: the growth was -24.2% (active). For `COc1ccc2c(c1)C(=O)CC(c1ccccc1OC)O2` (stereo unspecified), the growth was 92.2% (inactive).
